Reference: PubChem BioAssay (NCI)
This is part of a sample that, as a whole, favours compounds with a hit. Of some 83,000 tested, about 20% had one in any assay.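 The endpoint reported here, percent growth, reads 100 for growth as untreated, 0 for no net growth and -100 for all cells dead.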 Activity calls are given as the source filed them. Rule for the calls: active = growth percent below 10; inactive = the rest.

How the values were obtained:
Experiment in all cases: NCI-60 one-dose screen, 48 h (100 = growth as untreated, 0 = no growth, -100 = all killed)
Details in all cases: 10 µM unless noted
[1] = system: DU-145 prostate
[2] = system: K-562 leukemia
[3] = system: MALME-3M melanoma
[4] = system: MDA-MB-231 breast
[5] = system: RXF 393 renal
[6] = system: SF-268 CNS
[7] = system: SF-295 CNS
[8] = system: SF-539 CNS
[9] = system: UACC-257 melanoma
[10] = system: M14 melanoma
[11] = system: HCT-15 colon
[12] = system: HT29 colon
[13] = system: SNB-75 CNS
[14] = system: SNB-19 CNS
[15] = system: U251 CNS
[16] = system: PC-3 prostate
[17] = system: SK-MEL-5 melanoma
[18] = system: UACC-62 melanoma
[19] = system: LOX IMVI melanoma
[20] = system: SK-MEL-28 melanoma

Measured: growth

CC(C)=C[C@@H]1c2c(c3ccccc3n(C)c2=O)O[C@H]2c3c(c4ccccc4n(C)c3=O)OC(C)(C)[C@@H]12
inactive: [1] 106% | [2] 56.1% | [3] 99.4% | [4] 85.8% | [5] 88.9% | [6] 86.1% | [7] 65.5% | [8] 81.2% | [9] 82.2% | [10] 98.9% | [11] 65.4% | [12] 77.9% | [13] 60.6% | [14] 99.2% | [15] 84.5% | [17] 61.5% | [18] 65.6% | [19] 67% | [20] 104%
active: [16] 6.54%

Nc1n[nH]c2cc(F)c([C@@H]3Nc4c(F)cc5[nH]ncc5c4[C@H]4C5CCC(C5)[C@@H]34)cc12 (stereo not given in full)
inactive: [2] 11.6% | [3] 46.3% | [4] 15.5% | [5] 41.3% | [6] 10.5% | [7] 15% | [9] 72.4% | [10] 21.2% | [12] 17% | [14] 53.1% | [15] 33.2% | [16] 22.5% | [18] 35.3% | [19] 20.2% | [20] 52.8%
active: [1] -0.222% | [8] 4.53% | [11] 6.76% | [13] -20.9% | [17] 8.05%

CCc1ccccc1-n1c(-c2ccc(Cl)cc2)cc(-c2ccc(Cl)cc2)c(C#N)c1=O
inactive: [1] 77.1% | [2] 66.1% | [3] 90.8% | [4] 101% | [5] 93.3% | [6] 83.6% | [7] 89% | [8] 104% | [9] 98.6% | [10] 85.3% | [11] 84.3% | [12] 84.4% | [13] 98.6% | [14] 109% | [15] 84.9% | [16] 76.4% | [17] 88.7% | [18] 84.8% | [19] 82.4% | [20] 99.4%

CC1=NOC(=O)/C1=C\c1ccc(O)cc1
inactive: [1] 111% | [2] 98.2% | [3] 100% | [4] 95.1% | [5] 115% | [6] 98.4% | [7] 99.6% | [8] 98.8% | [9] 101% | [10] 103% | [11] 104% | [12] 106% | [13] 77.9% | [14] 99% | [15] 101% | [16] 101% | [17] 101% | [18] 100% | [19] 96.8% | [20] 103%

Cc1nn(-c2ccccc2)c2nc3c(c(-c4ccc(Cl)cc4)c12)CNC1(CCSCC1)N3
inactive: [1] 110% | [2] 93.1% | [3] 96.5% | [4] 96.9% | [5] 88.8% | [6] 101% | [7] 103% | [8] 110% | [9] 107% | [10] 94.1% | [11] 101% | [12] 101% | [13] 78.6% | [14] 106% | [15] 95.8% | [16] 87% | [17] 99.1% | [18] 102% | [19] 97.7% | [20] 104%

COc1ccc(C(=O)Nn2c(NCC(=O)N3c4ccccc4Sc4ccccc43)nnc2-c2ccc(O)cc2)cc1
inactive: [1] 116% | [2] 114% | [3] 98.1% | [4] 101% | [5] 117% | [6] 111% | [7] 107% | [8] 117% | [9] 94.9% | [10] 91.7% | [11] 96.9% | [12] 98.2% | [13] 115% | [14] 111% | [15] 97% | [16] 97.6% | [17] 104% | [18] 104% | [19] 98.4% | [20] 119%

CCCCCCCCCCCCCCCCCCOc1ccccc1CC(=O)OCCC[N+](C)(C)C
inactive: [1] 60.5% | [2] 37.4% | [3] 52.7% | [4] 45.9% | [6] 53.2% | [7] 75.4% | [8] 52.1% | [9] 84.7% | [10] 46.3% | [11] 78.7% | [12] 40% | [13] 40.6% | [14] 34.2% | [15] 24.2% | [16] 36.8% | [17] 43.2% | [18] 54.2% | [19] 36.4% | [20] 66.8%
active: [5] -18.2%

COc1nc(N(C)O)nc(N(C)O)n1
inactive: [1] 23.5% | [2] 20.3% | [3] 58.6% | [4] 49.1% | [5] 58.5% | [6] 30.9% | [7] 60.6% | [8] 20.1% | [9] 39.6% | [10] 15% | [11] 23.9% | [12] 46.3% | [13] 74.5% | [14] 31.8% | [15] 27.2% | [16] 42.9% | [17] 13.1% | [18] 11.5% | [19] 14.8% | [20] 53.2%

COc1cccc2c1C(=O)c1c(O)c3c(c(O)c1C2=O)CC(O)(/C(C)=N/NC(=O)CCCCC(=O)N/N=C(\C)C1(O)Cc2c(O)c4c(c(O)c2C(OC2CC(N)C(O)C(C)O2)C1)C(=O)c1c(OC)cccc1C4=O)CC3OC1CC(N)C(O)C(C)O1 (stereo not given)
inactive: [11] 13.8% [5 µM]
active: [1] -47.4% [5 µM] | [2] -51.8% [5 µM] | [3] -66.9% [5 µM] | [4] -2.21% [5 µM] | [5] -55.4% [5 µM] | [6] -31.3% [5 µM] | [7] -35.3% [5 µM] | [8] -41.8% [5 µM] | [9] -34.3% [5 µM] | [10] -57.1% [5 µM] | [12] -68.9% [5 µM] | [13] -67.7% [5 µM] | [14] -8.14% [5 µM] | [15] 2.32% [5 µM] | [16] -40.4% [5 µM] | [17] -89% [5 µM] | [18] -93% [5 µM] | [19] 1.34% [5 µM] | [20] -76.5% [5 µM]

C[C@@H]1N=C(c2ccc3ccccc3n2)Nc2nc3ccccn3c2C1=O
inactive: [1] 107% | [2] 102% | [3] 92.4% | [4] 79.4% | [5] 119% | [6] 101% | [7] 90.4% | [8] 86.7% | [9] 117% | [10] 105% | [11] 86.8% | [12] 115% | [13] 84.7% | [14] 91.2% | [15] 106% | [16] 96.8% | [17] 94.3% | [18] 90.1% | [19] 93% | [20] 112%

COC(=O)[C@]12CC[C@@H](C)[C@H](C)[C@@H]1C1=CC[C@@H]3[C@@]4(C)C(C=O)=C[C@@](C)(CO)[C@@H]4[C@H](O)C[C@@]3(C)[C@]1(C)CC2
inactive: [14] 24.4%
active: [1] -30% | [2] 6.68% | [3] -70.7% | [4] -47.6% | [5] -82% | [6] -0.0873% | [7] -15.6% | [8] -44% | [9] -48.4% | [10] -51.5% | [11] -68.1% | [12] -37.7% | [13] 3.2% | [15] -19% | [16] -0.105% | [17] -85.7% | [18] -34.5% | [19] -97.9% | [20] -34.5%

Cc1ccc2nc(NC(=O)CSc3nc(-c4ccccc4)c(C#N)c(=O)n3Cc3ccccc3)sc2c1
inactive: [1] 103% | [2] 73.3% | [3] 78.6% | [4] 82.5% | [5] 75.8% | [6] 92.1% | [7] 95.3% | [8] 90.4% | [9] 98.3% | [10] 88.1% | [11] 96.6% | [12] 105% | [13] 63.5% | [14] 78.3% | [15] 87.8% | [16] 71.9% | [17] 83.1% | [18] 53.5% | [19] 83.1% | [20] 79.1%

CCOC(=O)c1c(/C=C/C(=O)O)nc2ccccc2c1/C=C/c1ccccc1
inactive: [1] 14.2% | [2] 23.9% | [3] 51.4% | [4] 57.5% | [5] 11.3% | [6] 40.7% | [7] 73.6% | [8] 19.8% | [9] 49.6% | [10] 63% | [11] 23.9% | [12] 49.9% | [13] 15% | [14] 61.1% | [15] 51.2% | [16] 53.5% | [17] 53.7% | [18] 45.5% | [19] 28.1% | [20] 45.8%

O=c1[nH][n+](-c2ccc(Cl)cc2)no1
active: [18] 5.96%
inactive: [1] 59.7% | [2] 10.4% | [3] 84.7% | [4] 70.7% | [5] 121% | [6] 47.7% | [7] 34.5% | [8] 66.7% | [9] 64.9% | [10] 81.5% | [11] 34.5% | [12] 95% | [13] 74.4% | [14] 91.3% | [15] 83.2% | [16] 72% | [17] 96.1% | [19] 28.4% | [20] 77.3%

O=C1/C(=C\c2c[nH]c3ccccc23)c2ccccc2N1c1c(Cl)cccc1Cl
active: [2] -0.66% | [3] -16.8% | [4] -2.7% | [5] -43.5% | [7] -47.9% | [8] -59.9% | [10] -86.3% | [11] 5.59% | [12] -29.6% | [15] -34% | [16] 2.68% | [17] -39.2% | [18] -58.6% | [19] -100% | [20] -30.6%
inactive: [1] 14.5% | [6] 23.7% | [9] 23.6% | [13] 39.2% | [14] 37%
